High-throughput results as filed in PubChem BioAssay.
DT40 TDP1 CPT: growth inhibition of DT40 Tdp1-/-;hTDP1 cells with camptothecin (screen for TDP1 inhibitors); AID 686979; chicken DT40 Tdp1-/-;hTDP1 cells + 20 nM CPT, ATP luminescence, 48 h; hit rate 12% among 420,000; Potency, µM (series often up to 46.2 µM), without a hit: at the highest dose activity change, negative = growth inhibition, actives largely listed as inhibitors; further: nearly all actives have a fitted effect of over 55% in size
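Cell growth measured by CellTiter-Glo luminescence after a minimum 48 h, 37 C compound exposure with 20 nM CPT in Tdp1-knockout DT40 cells stably expressing hTDP1, seeded 400/well; qHTS titration format.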
HT1080NT lethal: kills 2HG-producing HT-1080-NT fibrosarcoma cells. Potency, µM (series often up to 46.1 µM), for the others: at the highest dose activity, negative = less viability, usual class: cytotoxic. HT-1080-NT fibrosarcoma viability, CellTiter-Glo ATP luminescence, 48 h. hit rate 1.6% among 360,000;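 further: NT is the 2HG producing partner of a matched IDH1 knockdown line; 0% = DMSO-treated cells and -100% = media-only wells without cells; nearly all actives have a fitted effect of over 55% in size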
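Viability by CellTiter-Glo luminescence after 48 h compound exposure at 37C of HT-1080-NT cells (750/well, RPMI, 5% FBS). % activity scaled between DMSO wells and medium-only wells, then curve-fitted and categorized by curve class.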
KB-3-1 cytotox: kills parental KB-3-1 adenocarcinoma cells; Potency, µM (series often up to 46.1 µM), most hits filed as cytotoxic; hit rate 1.4% among 400,000; KB-3-1 viability, CellTiter-Glo ATP luminescence, 72 h; further: nearly all actives have a fitted effect of over 60% in size
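Using CellTiter-Glo luminescence, growth of non-resistant KB-3-1 adenocarcinoma cells is assessed 72 h after pin-tool compound addition at 37 °C. Normalized responses across the concentration series yield fitted curves.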
HT1080 IDH1KD tx: toxicity to HT-1080 IDH1 knockdown cells (counter line); HT-1080 IDH1 knockdown viability, ATP luminescence, 48 h; Potency, µM (top dose mostly 46.1 µM), for inactives: top-dose activity, negative = toxicity, actives largely listed as cytotoxic; hit rate 2% among 360,000; AID 686971;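 further: 0% = DMSO wells and -100% = cell-free medium wells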
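% activity derives from luminescence (CellTiter-Glo), normalised to DMSO and no-cell wells. HT-1080-IDH1KD cells, 750/well, had 48 h compound exposure at 37 °C.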
KB-V1 MDR tox: KB-V1 MDR subline cytotoxicity; KB-V1 MDR cells viability, CellTiter-Glo, 72 h; Potency, µM (top dose mostly 46.1 µM), usual class: cytotoxic; hit rate 3.4% among 400,000; further: nearly all actives have a fitted effect of over 60% in size
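Cytotoxicity via CellTiter-Glo luminescence after 72 h compound exposure at 37 degrees C. Cells: drug-selected KB-V1 line, DMEM phenol-red free plus 10% FBS. Compounds tested at multiple concentrations; normalized data fitted to concentration-effect curves.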
DT40 TDP1 no CPT: qHTS for Inhibitors of human tyrosyl-DNA phosphodiesterase 1 (TDP1): qHTS in cells in absence of CPT | hit rate 15% among 420,000 | Potency, µM (highest dose often 46.2 µM), for inactives: at the top dose activity change, negative = growth inhibition, usual class: inhibitors | AID 686978, 2013 | DT40 Tdp1-/- hTDP1 cells, no CPT, ATP luminescence, 48 h; further: nearly all actives have a fitted effect of over 55% in size
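Cells were dispensed at 400 per well, compounds added by pin tool, plates incubated ≥48 hr at 37 °C, then CellTiter-Glo added for 30 min at room temperature before luminescence reading. Line: DT40 Tdp1-/- complemented with hTDP1; camptothecin omitted.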
The depositor's hits bear a star; i = inactive; ? = inconclusive; nt = no result shown; [ ] = remark or other dose. An excerpt weighted towards active compounds, which were near 19% of everything screened. The call rests on the fitted dose curve; in most records, active means well fitted curve in the direction sought with a large enough effect; inconclusive means small, poorly fitted or top-dose-only effect, or another doubt; inactive means no such curve, though single readings can be large; an effect the other way counts as inactive or inconclusive. Unless noted, on the % scale 0 is the no-effect control and ±100 the full control effect; potency means the concentration at half of the fitted maximal effect.

SMILES | DT40 TDP1 CPT | HT1080NT lethal | KB-3-1 cytotox | HT1080 IDH1KD tx | KB-V1 MDR tox | DT40 TDP1 no CPT
CC(C)C1=CC(=Nc2ccc(S(N)(=O)=O)cc2)C=C(C(C)C)C1=O | 16µM* | -15% | i | -1% | i | 23µM*
Cc1ccc(-c2csc(NC(=O)c3ccc(-c4ccccc4)cc3)n2)o1 | 16µM* | 0% | ? | -22% | 15µM* | ?
CCc1ccc(-n2nc(C)c3c(C(=O)Nc4cc(C)ccc4C)cc(C)nc32)cc1 | ? | nt | i | nt | i | ?
CCOC(=O)c1sc(NC(=O)CSc2nc(C)cc(-c3ccccc3)n2)c(C#N)c1C | 1% | 18% | i | -7% | i | -14%
COc1ccc(C(C)NC(=O)CN(c2cc(OC)ccc2OC)S(=O)(=O)c2ccccc2)cc1 (stereo unspecified) | 21µM* | nt | i | nt | i | ?
COC(=O)C[C@H]1c2cc(F)ccc2S(=O)(=O)N1c1ccc(N(C)C)cc1 | ? | -1% | ? | 6% | ? | 13µM*
CCOC(=O)c1sc2ccc(S(=O)(=O)N3CCCCC3)cc2c1N | 14µM* | ? | 23µM* | ? | ? | ?
Clc1cccc(CN2CCCCCC2)c1 | -6% | -3% | i | 4% | i | -13%
O=C(c1ccc(C(F)(F)F)cc1)N1CCC(=O)N(C(COCc2ccc(C(F)(F)F)cc2)Cc2ccccc2)CC1 (stereo unspecified) | ? | ? | ? | -24% | i | 18µM*
CNC(=O)C1CCC(Cn2c(=O)c3sccc3n(CC(=O)N3CCC(C)CC3)c2=O)CC1 (stereo unspecified) | 2% | nt | i | nt | ? | 1%
O=C(NC1CCCC1)c1ccc2c(=O)n(Cc3ccccc3)c(SCc3ccccc3F)nc2c1 | -25% | nt | nt | nt | nt | ?
COc1cccc(Cn2c(-c3nonc3NC(C)=O)nc3ccccc32)c1 | 13µM* | nt | nt | nt | nt | 13µM*
O=C(Cc1ccc([N+](=O)[O-])cc1)NCc1ccc2c(c1)OCO2 | -11% | 0% | i | 1% | i | -25%
CC(=O)C1CCC2C3CC(C)=C4CC(O)CCC4(C)C3CCC12C (stereo unspecified) | 3% | ? | ? | ? | i | 21µM*
COC(=O)C1=C(C)N(Cc2ccccc2)C(=O)N[C@H]1c1ccc(Br)cc1 | 2% | -9% | i | -6% | i | 7%
Cc1cccc(OCCNS(=O)(=O)c2ccc(Cl)cc2)c1 | ? | 5% | i | 0% | i | -3%
CCOC(=O)N1CCN(C(=O)CN(c2cccc(C)c2)S(=O)(=O)c2ccccc2)CC1 | 4% | 11% | i | 9% | 2.9µM* | -14%
CCn1c(CCl)nc2cc(S(=O)(=O)N3CCOCC3)ccc21 | 7.3µM* | 2% | ? | -13% | i | 2.9µM*
CC(C)C/C=C1\CCc2c([nH]c3ccccc23)C1=O | 33% | 2% | i | 18% | i | -18%
O=S(=O)(NCc1csc(-c2ccccc2)n1)c1ccccc1 | 2% | nt | nt | nt | nt | -20%
N#Cc1cccc(C(c2nnnn2CCc2ccccc2)N2CCN(C3CCCCC3)CC2)c1 (stereo unspecified) | ? | 16% | i | 1% | ? | 18µM*
O=C(N/N=C/c1ccc(O)c2ncccc12)c1cccc(Br)c1 | 3.7µM* | 23µM* | 2.6µM* | 18µM* | ? | 4.6µM*
CC(O)(c1cccc(F)c1)c1nc(-c2cc3ccccc3o2)cs1 (stereo unspecified) | ? | ? | i | ? | i | 23µM*
C[C@@H]1CN([C@@H](C)CO)C(=O)CCCn2cc(nn2)CO[C@H]1CN(C)S(=O)(=O)c1ccc(C#N)cc1 | -5% | -6% | i | -1% | ? | -5%
COc1ccc2c(c1)sc1ncc(C(=O)NCc3ccccc3F)c(=O)n12 | 13% | nt | i | nt | i | -7%
SMILES | DT40 TDP1 CPT | HT1080NT lethal | KB-3-1 cytotox | HT1080 IDH1KD tx | KB-V1 MDR tox | DT40 TDP1 no CPT
CN(C(=O)c1ccc(NC(=O)Cc2cccc(NC(=O)C3CCN(C(=O)CCc4ccccc4)CC3)c2)cc1)C1CCCC1 | ? | -9% | i | -10% | i | ?
c1ccc(-c2nnc(CN3CCN(c4ccccn4)CC3)o2)cc1 | -16% | nt | i | nt | i | -20%
O=C(NCCc1ccccc1)c1ccc2c(c1)N(Cc1ccc(Cl)cc1)C(=O)c1ccccc1S2(=O)=O | 15µM* | nt | i | nt | i | 23µM*
Cc1ccc(S(=O)(=O)N(CC(=O)NC2CC3CCC2C3)c2ccccc2)cc1 (stereo unspecified) | ? | -4% | i | -4% | i | ?
CCOc1ccccc1Nc1nnc(SCC(=O)Nc2ccc3[nH]c(=O)[nH]c3c2)s1 | 0% | 17% | i | 7% | i | -13%
COc1cc(-c2nnc(NC(=O)CCS(=O)(=O)c3ccc(F)cc3)o2)cc(OC)c1OC | ? | -4% | i | ? | i | 18µM*
COc1ccc(-c2nc3ccc(Cl)cn3c2Cc2ccsc2)cc1OC | ? | -3% | i | 1% | i | ?
Cc1cccc(C)c1NC(=O)CN1CCN(CCCC(c2ccc(F)cc2)c2ccc(F)cc2)CC1 | 7.3µM* | ? | i | 12% | ? | 5.8µM*
O=C(NCC1CC1)C1Cc2c(-c3ccc4c(c3)OCO4)ccnc2O1 (stereo unspecified) | ? | -11% | i | -17% | ? | 18µM*
Cc1cc(N2CCN(C(C(=O)NC3CCCC3)C(C)C)CC2)c2ccccc2n1 (stereo unspecified) | -25% | -15% | i | -1% | ? | -16%
C#CCN(C[C@@H]1[C@@H](OC(=O)NCC2CCCCC2)[C@@H](OC(=O)NCC2CCCCC2)Cn2c(=O)n(CCCCCC)c(=O)n21)S(=O)(=O)c1ccc(C)cc1 | ? | -2% | i | 12% | ? | 6.5µM*
Cc1c(C(=O)N2CCN(Cc3ccccc3)CC2)sc2ncnc(N3CCOCC3)c12 | ? | 0% | i | -1% | 18µM* | -18%
CCCc1cc(NCC2CCCO2)n2c(nc3ccccc32)c1C#N (stereo unspecified) | 18µM* | -4% | i | -19% | ? | 23µM*
CC(=O)C1C(=O)C=C(c2ccco2)CC1c1ccccc1 (stereo unspecified) | ? | -20% | i | 0% | i | 18µM*
O=S(=O)(c1ccccc1)c1nc(-c2cccs2)oc1N1CCCCC1 | 29µM* | nt | i | nt | ? | ?
CC(C)(C)C(=O)NC1(C(F)(F)F)NC(=O)N(Cc2ccccc2)C1=O (stereo unspecified) | 18% | -9% | i | 1% | i | 2%
